# Test results as given in PubChem BioAssay (Tox21).
# Unmarked numbers belong to inactive results. Records with an inconclusive call do not appear. Where a call stands in place of a potency, no number is given. Activity calls are given as the source filed them. Unless noted, the call rests on the fitted dose curve; in most records, active means well fitted curve in the direction sought with a large enough effect in the repeat runs; inconclusive means weak or mixed curves; inactive means no such curve, though single readings can be large; an effect the other way counts as inactive or inconclusive.
# Key:
# [1] = qHTS assay to identify small molecule agonists of H2AX (AID 1224845; active means well fitted activation curve with a large enough effect in the signal ratio in the repeat runs, not every such curve was filed as active; the % refers to the signal ratio)
# Procedure, shortened: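 Phospho-H2AX Ser139 measured by HTRF (ex 320 nm; em 665 and 620 nm) after 24 hr antibody incubation. Compounds, 15 concentrations, 0.76% DMSO, were applied to CHO-K1 cells for 3hr at 37C before lysis.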
# [2] = qHTS assay to identify small molecule agonists of the hypoxia (HIF-1) signaling pathway (AID 1224846; active means well fitted activation curve with a large enough effect in the signal ratio in the repeat runs, not every such curve was filed as active; the % refers to the signal ratio)
# Procedure, shortened: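 HRE-bla ME-180 cells (beta-lactamase reporter under hypoxia response element) were plated at 2,000 cells/well in medium with 0.5% dialyzed FBS, rested 5 hrs, then given compounds in DMSO for 17 hrs at 37C, 5% CO2. Reporter induction was read with CCF4-AM FRET substrate.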
# [3] = qHTS assay to identify small molecule agonists of H2AX - cell viability counter screen (AID 1224847; calls by dose curve;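 further: wild-type CHO-K1 cells; top concentration of the series differs between compounds; nearly all actives have a fitted effect of over 30% in size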)
# Procedure, shortened: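 For this counter screen, overnight-attached CHO-K1 cells received test compounds (15 concentrations, 0.76% DMSO final); 3 hr later at 37C, CellTiter-Glo reagent was added and luminescence recorded after 30 min at room temperature.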
# [4] = qHTS assay to identify small molecule antagonists of the estrogen related receptor (ERR) signaling pathway from Tox21 library (AID 1224848); further: nearly all actives have a fitted effect of over 50% in size
# Procedure, shortened: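 Antagonist-mode screen of the Tox21 10K library in an NTP-provided ERR reporter cell line; 18 h compound exposure at 37 C, luminescence measured with ONE-Glo.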
# [5] = qHTS RealTime-Glo MT Cell Viability Assay in HepG2 cells - 24 hour (AID 1224867); further: nearly all actives have a fitted effect of over 50% in size
# Procedure, shortened: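 Cells + NanoLuc/prosubstrate dispensed (600 cells/well) → 5 h at 37 C/5% CO2 → compounds in DMSO transferred → 40 h incubation at 37 C, luminescence read at 0, 8, 16, 24, 32, 40 h.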
# [6] = A CellTox Green Cytotoxicity Assay to monitor cytotoxicity in HEK293 cells - 0 hour (AID 1224869); further: nearly all actives have a fitted effect of over 50% in size
# Procedure, shortened: (§1)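 HEK293 cells premixed with CellTox Green dye were seeded at 600 cells/well and left 5 h at 37 C/5% CO2 before pin transfer of 23 nL compound in DMSO. Fluorescence from dye bound to dead-cell DNA was read during 40 h treatment.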
# [7] = qHTS RealTime-Glo MT Cell Viability Assay in HepG2 cells - 40 hour (AID 1224870); further: nearly all actives have a fitted effect of over 50% in size
# Procedure, shortened: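 Real-time viability: cells seeded at 600 per well together with NanoLuc and cell-permeant prosubstrate, compounds added after 5 h incubation. Luminescence tracked at 0, 8, 16, 24, 32 and 40 h of exposure.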
# [8] = A CellTox Green Cytotoxicity Assay to monitor cytotoxicity in HEK293 cells - 40 hour (AID 1224871); further: nearly all actives have a fitted effect of over 45% in size; further: potency means the concentration at half of the fitted maximal effect
# Procedure, shortened: as §1
# [9] = qHTS RealTime-Glo MT Cell Viability Assay in HEK293 cells - 32 hour (AID 1224868); further: nearly all actives have a fitted effect of over 50% in size; further: potency means the concentration at half of the fitted maximal effect
# Procedure, shortened: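 Tox21 10K qHTS, HEK293, 600 cells/well, RealTime-Glo reagent co-dispensed with cells; 5 h preincubation, compound by pintool, 37 C, luminescence at 0–40 h.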
# [10] = qHTS assay to identify small molecule agonists of the estrogen related receptor (ERR) signaling pathway from Tox21 library (AID 1224849; calls by dose curve; further: nearly all actives have a fitted effect of over 15% in size); conditions: ERR reporter cell line, ONE-Glo luciferase, 18 h; at 92.4 µM (top of the series) unless noted
# Procedure, shortened: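 ERR reporter cell line (NTP) seeded, rested 6 h at 37 C/5% CO2, then pinned with Tox21 compounds in DMSO. After 18 h at 37 C, ONE-Glo luciferase luminescence was read following 30 min at room temperature.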
Compound,Potency [1],outcome [2],Potency [3],Potency [4],Potency [5],Potency [6],Potency [7],Potency [8],Potency [9],"activity change, positive = activation [10]"
O=C(NS(=O)(=O)/C=C/c1ccccc1)c1ccc(F)cc1Cl,inactive,inactive,inactive,inactive,inactive,inactive,inactive,inactive,–,–
COC(CC(C)CCCC(C)(C)O)OC (stereo unspecified),inactive,inactive,inactive,–,inactive,inactive,inactive,inactive,inactive,–
CCO[Si](C)(CCCOCC1CO1)OCC (stereo unspecified),inactive,inactive,inactive,inactive,inactive,inactive,inactive,inactive,inactive,0.152%
Cc1ccc(S(=O)(=O)NC(=O)NC2CCCCC2)cc1,inactive,inactive,inactive,–,inactive,inactive,inactive,inactive,inactive,–
O=P(O)(O)Oc1ccccc1,inactive,inactive,inactive,–,inactive,inactive,inactive,inactive,inactive,–
CCOC(=O)C(C)O (stereo unspecified),inactive,inactive,inactive,–,inactive,inactive,inactive,inactive,inactive,–
FC(F)(F)C(F)(F)C(F)(F)C(F)(F)CCI,inactive,inactive,inactive,–,inactive,inactive,inactive,inactive,inactive,–
CC(=O)C(=O)CC(C)C,inactive,inactive,inactive,–,inactive,inactive,inactive,inactive,inactive,–
CC(C)C1CCC(C(=O)N[C@H](Cc2ccccc2)C(=O)O)CC1 (stereo partly specified),inactive,inactive,inactive,–,inactive,inactive,inactive,inactive,inactive,–
COc1ccc(CCN(C)CCCN2CCc3cc(OC)c(OC)cc3CC2=O)cc1OC,inactive,inactive,inactive,–,inactive,inactive,inactive,inactive,inactive,–
CNC1CCCN(c2c(F)cc3c(=O)c(C(=O)O)cn(C4CC4)c3c2OC)C1 (stereo unspecified),inactive,inactive,inactive,–,inactive,inactive,inactive,inactive,inactive,–
CCCCCc1ccco1,inactive,inactive,inactive,–,inactive,inactive,inactive,inactive,inactive,–
CNCc1ccc(NC(=O)c2c[nH]c3c2C(=O)CCC3)cc1,inactive,inactive,inactive,inactive,inactive,inactive,inactive,inactive,–,-17.3%
CCCCCCCCCCCSCC(=O)O,inactive,inactive,inactive,–,inactive,inactive,inactive,inactive,inactive,-19.7%
C=CC(=O)O,inactive,inactive,inactive,–,inactive,inactive,inactive,inactive,inactive,–
CCC(C)(C)C(=O)O,inactive,inactive,inactive,–,inactive,inactive,inactive,inactive,inactive,–
O=[N+]([O-])c1ccc2ncccc2c1,inactive,inactive,inactive,–,inactive,inactive,inactive,inactive,inactive,-20.1%
CC(C)Cc1ccc(CC(=O)O)cc1,inactive,inactive,inactive,inactive,inactive,–,inactive,15.1 µM (active),inactive,-10.3% [at 42.5 µM]
SCCc1cnccn1,inactive,inactive,inactive,–,inactive,inactive,inactive,inactive,inactive,-18.7%

Compound,Potency [1],outcome [2],Potency [3],Potency [4],Potency [5],Potency [6],Potency [7],Potency [8],Potency [9],"activity change, positive = activation [10]"
COc1ccc(-n2nc(C(F)F)cc2-c2ccc(S(C)=O)cc2)cc1 (stereo unspecified),inactive,inactive,inactive,–,inactive,inactive,inactive,inactive,inactive,–
O=C(O)CCC(=O)OC[C@@H](NC(=O)C(Cl)Cl)[C@H](O)c1ccc([N+](=O)[O-])cc1,inactive,inactive,inactive,–,inactive,inactive,inactive,21.3 µM (active),inactive,–
CC1CCCC(=O)C1=O (stereo unspecified),inactive,inactive,inactive,–,inactive,inactive,inactive,inactive,inactive,–
CC(C)C(=O)OCCOc1ccccc1,inactive,inactive,inactive,–,inactive,inactive,inactive,inactive,inactive,–
Nc1nc(-c2ccc([N+](=O)[O-])cc2)cs1,inactive,inactive,inactive,–,inactive,inactive,inactive,inactive,inactive,–
CC1=CC[C@@]23C[C@@H]1C(C)(C)[C@@H]2CC[C@H]3C,inactive,inactive,inactive,–,inactive,inactive,inactive,inactive,inactive,–
CCCCCCC(O)CCCCCCCCCCC(=O)OC (stereo unspecified),inactive,inactive,inactive,–,inactive,inactive,inactive,inactive,inactive,–
CCN(CC)CCOc1ccccc1C(=O)CCc1ccccc1,inactive,inactive,inactive,–,inactive,inactive,inactive,inactive,12 µM (active),-25.9% [at 42.5 µM]
O=C(O)CNC(=O)c1ccccc1I,inactive,inactive,inactive,–,inactive,inactive,inactive,inactive,inactive,–
COc1ccc(/C=C/C(=O)c2ccc(OC)cc2OC)cc1,inactive,inactive,inactive,–,inactive,inactive,inactive,inactive,inactive,-32.9% [at 42.5 µM]
CC(=O)NCCO,inactive,inactive,inactive,–,inactive,inactive,inactive,inactive,inactive,–
CCCCCC,inactive,inactive,inactive,–,inactive,inactive,inactive,inactive,inactive,–
CC(=O)OCC(C)C,inactive,inactive,inactive,–,inactive,inactive,inactive,inactive,inactive,–
CN1C(CSCC(F)(F)F)Nc2cc(Cl)c(S(N)(=O)=O)cc2S1(=O)=O (stereo unspecified),inactive,inactive,inactive,–,inactive,inactive,inactive,inactive,19 µM (active),-16.7% [at 42.5 µM]
Cc1ccc(NC(=O)N(C)C)cc1NC(=O)N(C)C,inactive,inactive,inactive,–,inactive,inactive,inactive,inactive,inactive,–
O=C(Nc1ccc(C(=O)O)c(O)c1)c1ccccc1,inactive,inactive,inactive,–,inactive,inactive,inactive,inactive,inactive,–
CCN(CC)CC(=O)Nc1c(C)cccc1C(=O)OC,inactive,inactive,inactive,–,inactive,inactive,inactive,inactive,inactive,–
CSSc1ccoc1C,inactive,inactive,inactive,–,inactive,inactive,inactive,inactive,inactive,–
